Compounds without any hit were thinned out: in the full panel of roughly 83,000, 20% have a hit.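 A percent growth of 40 corresponds to 60% growth inhibition; 0 means no net growth; -100 means all cells died. Active threshold: below 10.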 Unmarked numbers belong to inactive results. The source made the active and inactive calls.
These molecules were tested on HS 578T breast (assay: NCI-60 one-dose screen, 48 h (100 = growth as untreated, 0 = no growth, -100 = all killed)). Conditions: 10 µM.
With `COc1ccc([C@H]2C(C(=O)c3ccc(Cl)cc3)C3(N[C@@H]2c2ccccc2)C(=O)Nc2ccc(Cl)cc23)cc1` (some centres not stated) the growth was -10.1% (active).
In the case of `O=C1Nc2cc(-c3ccc(NC(=O)c4cccc([N+](=O)[O-])c4)cc3)ccc2/C1=C/c1ccc[nH]1`, the growth is reported as 108%.
`CCCn1c(=O)c2[nH]c(-c3ccc(OCc4nc5ccc(F)cc5[nH]4)cc3)nc2n(CCC)c1=O` was tested, and the growth was 0.819% (active).
`CCCS(=O)(=O)c1oc(-c2ccc(F)cc2)nc1S(=O)(=O)c1ccc(F)cc1` gave a growth of 56.8%.
`O=C(CSc1nnc(-c2c[nH]c3ccccc23)n1-c1ccccc1)Nc1ccc(C(=O)/C=C/c2ccc(Br)cc2)cc1` was tested, and the growth was 82.2%.
`CCOC(=O)C1=C(N)N(c2ccc(Cl)cc2)C2=C(C(=O)CC(C)(C)C2)C1c1ccc(N2CCOCC2)cc1` (configuration not stated) was tested, and the growth was 109%.
Molecule `COc1ccc2[nH]cc(/C=N/Nc3ccc(Br)cn3)c2c1` has a growth of 25.8%.
With `O/N=C(\CSc1nnc(-c2c[nH]c3ccccc23)n1-c1ccccc1)c1ccc(Cl)cc1` the growth was -31.7% (active).
For `COc1ccc2[nH]c(O)c(N=NC(=O)COc3ccc(NC(=O)Nc4ccc(Cl)c(Cl)c4)cc3)c2c1`, the growth was -3.4% (active).
With `C=C1CC[C@H](C(=C)C)[C@H]2C=C(C)C(=O)C3=C(C(=O)[C@@](C)(O)C3)[C@H]12` the growth was -13.1% (active).
Molecule `O=S(=O)(Nc1ncccn1)c1ccc(-n2c(-c3ccccc3)nc(-c3ccccc3)c2-c2ccccc2)cc1` has a growth of 81%.
`CN(C)c1ccc(/C=C/C(=O)c2ccc(NC(=O)CN3C(=O)NC(C)(c4ccccc4)C3=O)cc2)cc1` (configuration not stated) gave a growth of 78%.
